USP28 block: inhibitors of human USP28 deubiquitinase; purified USP28, Ub-rhodamine cleavage fluorescence, 30 min; inhibition, % at 25 µM; hit rate 3% among 47,000; AID 1645857, 2021
USP30 block: inhibitors of human USP30 deubiquitinase. hit rate 5.3% among 47,000. Ubiquitin carboxyl-terminal hydrolase 30 (Homo sapiens), Q70CQ3. AID 1645860, 2021. purified USP30, Ub-rhodamine cleavage fluorescence. inhibition, % at 25 µM
USP8 block: inhibitors of human USP8 deubiquitinase; Ubiquitin carboxyl-terminal hydrolase 8 (Homo sapiens), P40818; purified USP8, Ub-rhodamine cleavage fluorescence, 30 min; inhibition, % at 20 µM; hit rate 4.2% among 47,000
USP17 inh: inhibitors of human USP17 deubiquitinase | Ubiquitin carboxyl-terminal hydrolase 17-like protein 5 (Homo sapiens), A8MUK1 | AID 1645855, 2021 | hit rate 6.5% among 47,000 | inhibition, % at 50 µM | purified USP17, Ub-rhodamine cleavage fluorescence, 3 h
Target sequence (A8MUK1 whole entry, looked up): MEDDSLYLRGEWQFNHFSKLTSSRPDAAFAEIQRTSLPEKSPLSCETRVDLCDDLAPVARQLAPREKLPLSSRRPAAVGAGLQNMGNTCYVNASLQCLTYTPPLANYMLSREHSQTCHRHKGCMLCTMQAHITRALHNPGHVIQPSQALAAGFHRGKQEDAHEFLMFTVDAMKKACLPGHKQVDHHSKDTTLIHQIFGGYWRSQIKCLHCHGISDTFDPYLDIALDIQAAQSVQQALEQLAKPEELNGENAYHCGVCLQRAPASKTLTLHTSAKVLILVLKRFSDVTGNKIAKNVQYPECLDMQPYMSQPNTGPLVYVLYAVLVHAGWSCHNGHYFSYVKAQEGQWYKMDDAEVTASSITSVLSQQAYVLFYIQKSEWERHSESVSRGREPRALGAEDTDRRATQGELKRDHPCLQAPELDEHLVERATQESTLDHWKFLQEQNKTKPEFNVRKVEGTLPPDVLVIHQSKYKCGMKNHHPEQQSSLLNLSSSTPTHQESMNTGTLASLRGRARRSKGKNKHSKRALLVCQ
* marks the source's active call; other numbers are inactive results; i = inactive. This is a sample that favours compounds with a hit; in the whole collection about 13% have one here. Rule as the data show it: active = inhibition above about 30%; inactive = the rest.

SMILES	USP28 block	USP30 block	USP8 block	USP17 inh
O=C1OC2CC1N(C(=O)/C=C/c1ccc3c(c1)OCO3)C2 (configuration not stated)	9	21	-7	3
CC(C)c1nc(N2CCCC2=O)sc1C(=O)NC1CCCCC1	-1	0	8	-3
Cc1ccc(-c2nc3cccnc3n2CCNC(=O)c2cnccn2)cc1	-231	i	-23	-184
Cc1nn(-c2ccc(Cl)cc2)c2[nH]c(=O)c(CNCCc3ccccc3)cc12	4	-16	78*	12
Cc1ccccc1CC(=O)N1CCN(S(=O)(=O)c2c(C)nn(C)c2C)CC1	9	-9	1	12
O=C(Cn1cccc1-c1nc(-c2ccccc2)cs1)N1CCOCC1	18	26	19	74*
Fc1cccc(-c2nnc3ccc(SCc4ccccn4)nn23)c1	12	30*	-113	23
CCOc1ccc(Nc2cc(C(=O)NCCC3=CCCCC3)c3ccccc3n2)cc1	15	32*	25	44*
COc1ccc(C(=O)Nc2ccc(S(=O)(=O)N3CCCCC3)cc2)cc1	66*	0	2	-5
COc1ccccc1N1CCN(C(=O)c2ccc3c(c2)N(Cc2cc(C)ccc2C)C(=O)c2ccccc2S3=O)CC1 (configuration not stated)	18	51*	26	20
O=C(CCC1=NS(=O)(=O)c2ccccc2N1)N1CCN(c2cccc(Cl)c2)CC1	2	10	-3	-7
Cc1ccccc1NC(=O)CCN1C(=O)c2cccnc2Sc2ccccc21	9	38*	1	12
c1ccc(-c2cc(NC3CCCC3)n3nc(-c4cccnc4)nc3n2)cc1	4	0	4	2
CCOC(=O)c1cc(-c2ccccc2)sc1NC(=O)CNc1cccc(C(C)=O)c1	-3	-8	3	-2
O=C1Nc2cc(C(=O)N3CCC(N4CCCCC4)CC3)ccc2N2CCCCC12 (configuration not stated)	8	0	0	3
O=C(NCc1ccc2c(c1)OCO2)c1cc(-c2cc(Cl)ccc2O)n[nH]1	26	77*	50*	28
O=C(NC1CCCCCC1)C(Cc1ccccc1)NS(=O)(=O)c1ccc2c(c1)OCCO2 (configuration not stated)	5	2	0	49*
COc1ccc2c(c1)[nH]c1c(=O)n(Cc3cccnc3)cnc12	18	29	20	11
Cc1ccnc2nc(C(=O)NC(C)c3ccc(C(C)C)cc3)nn12 (configuration not stated)	-36	-101	-22	-29
CCOc1cc(=O)n2c(c1C(=O)Nc1ccc(C#N)cc1)CCCC2	-14	-9	-8	-9
Cc1ccc(OCC(=O)Nc2ccc(NC(=O)c3cccc(Cl)c3)cc2)cc1C	14	7	-32	4
Cn1ccc(-c2nc3ccccc3[nH]2)n1	-4	13	30*	11
COCCCNC(=O)Cn1c(=O)n(Cc2ccc(C(=O)NCc3ccccc3OC)cc2)c(=O)c2ccccc21	27	53*	14	13
CCn1c(=O)c2ccccc2n(Cc2nc(-c3cccc(OC)c3)no2)c1=O	-3	-39	4	5
COc1ccccc1OC(C)C(=O)Nc1ccc2nsnc2c1 (configuration not stated)	22	25	73*	32*
SMILES	USP28 block	USP30 block	USP8 block	USP17 inh
COc1ccc2c(c1)c(CC(=O)Nc1ccc3c(c1)OCCO3)c(C)n2C(=O)c1ccc(Cl)cc1	-1	0	5	10
CCCC1Cc2c(sc3nc(SCc4ccccc4Cl)nc(N)c23)CO1 (configuration not stated)	-7	-2	-2	40*
Cc1ccc(CN2CC[C@@H]3[C@H]2C(=O)NC[C@H](CCC(=O)NCc2cccnc2)N3C)cc1	-9	-43	-64	-74
O=C(c1c(F)cccc1F)N1CC2CCCN2c2ccc(C(F)(F)F)cc21 (configuration not stated)	23	4	34*	4
Cc1cccc(-n2nnc(C(=O)Nc3cccc(Cl)c3)c2C)c1	14	14	14	14
Cc1nn(-c2ccccc2)c2[nH]c(=O)c(CNCc3ccc(F)cc3)cc12	2	11	56*	11

Screening data from PubChem BioAssay.
